The values below come from PubChem BioAssay AID1566 (Sanford-Burnham Center for Chemical Genomics, 2009).

Values joined by “and” are separate entries in the source; they are usually repeats but may differ in a detail not shown here. Identical values can stand only once. Out of some 290,000 compounds screened, about 1,800 (0.62%) were called active. Cut-off read from the data, not from the text of the source: active = inhibition above about 50%; inactive = the rest. The sample as a whole holds a higher share of actives than the screen did.

The assay is described as follows: inhibition of NOD2-driven NF-kB reporter – cell-based, luminescence, uHTS, HEK293 (AID 1566). Conditions: HEK293 NOD2/NF-kB luciferase reporter, at 4 µM, stronger effect = higher value. Background: Reporter assays use an easily measured gene product as a stand-in for the process of interest.
As usually defined, the inhibition is the change of the read-out against control, counted positive when it falls. On to `CCc1ccc(-c2cc(C)no2)cc1S(=O)(=O)N1CCOc2ccc(C)cc21`, for which the inhibition was 16.8% (inactive). For `COc1cc(SC)ccc1C(=O)Nc1nc(C)cc(C)n1` the value was 10.5% (inactive); for `CCn1c(C)c(C(C)=O)c(N2CCN(c3cccc(Cl)c3)CC2)nc1=S`, 15.5% (inactive).

With `COc1ccc(-c2nnc3sc(C4CCCCC4)nn23)cc1OC`, the inhibition is 13.6% (inactive). For the compound `CCc1c(C)sc(NC(=O)c2cc(C)on2)c1C#N`, the inhibition was -59.7% (inactive). On to `Cc1ccc(/C=N/NC(=O)CSc2nc3ccccc3c(=O)n2-c2ccccc2C)s1`, for which the inhibition was -0.2% (inactive). In the case of `CCOC(=O)CSc1nc(Nc2ccc3c(c2)OCO3)c2ccccc2n1`, the inhibition is 85.7% (active).

With `Cc1ccc(S(=O)(=O)CNC(=O)c2ccccc2)cc1`, the inhibition was 1.3% (inactive). In the case of `O=C(NCCn1ccc2ccccc21)c1ccc(S(=O)(=O)N2CCCCC2)cc1`, the inhibition was -4.3% (inactive).

For the compound `O=C(O)c1ccc(-n2cc(-c3cc4ccccc4oc3=O)[nH]c2=S)cc1`, the inhibition was 27.5% (inactive). Take `C/C(=C\C#N)n1nc(C)cc1N`: the inhibition is 16.8% (inactive). Regarding `CC(=O)CSc1ncnc2sc3c(c12)CCC3`, the inhibition was 12.6% (inactive).

As to `Cc1ccccc1-n1c(SC2CCOC2=O)nnc1-c1ccncc1` (centres undefined), the inhibition was 51.5% (active). For the compound `O=S(=O)(c1ccccc1)N1CCC(O)(CSc2ccccc2)CC1`, the inhibition was 28.2% (inactive). In the case of `O=C(COC(=O)c1cccnc1Cl)c1ccc(Cl)cc1Cl`, the inhibition was 9.1% (inactive). For `CCc1cccc(C)c1NC(=O)c1ccoc1C`, the inhibition is 4.5% (inactive). As for `CC(C)(C)CC(=O)Nc1ccccc1N1CCN(c2ccccc2)CC1`, the inhibition is -19.6% (inactive). Consider `CCCc1cc(=O)n2nc(N3CCC(C(=O)N4CCN(c5ccc(OC)cc5)CC4)CC3)sc2n1`, for which the inhibition is 62.2% (active).

For the compound `COc1ccc(C)cc1NS(=O)(=O)c1ccc(-c2cnc(C3CC3)o2)cc1`, the inhibition was 27.1% (inactive). For `COc1ccc(/C=C2\CCC/C(=C\C=N\N(C)C)C2=O)cc1`, the inhibition was -25.5% (inactive).

As for `CCOC(=O)c1cccc(NC(=O)c2cc3ccccc3o2)c1`, the inhibition is -97.4% (inactive). With `C#CCOc1ccc(/C=C2/C(=O)NN(c3ccc(F)cc3)C2=O)cc1OC`, the inhibition was 9.7% (inactive). On to `CC(=O)Nc1ccc(NC(=O)C2CCC(CNS(=O)(=O)c3cccc4nsnc34)CC2)cc1` (centres undefined), for which the inhibition was -8.1% (inactive). Take `Clc1ccc2c(NCc3ccco3)ncnc2c1`: the inhibition is 18.8% (inactive). `CC(C)CCNC(=O)c1cc(S(=O)(=O)N2CCc3ccccc32)cn1C`: the inhibition is 26.2% (inactive). Take `O=C(CSc1nncc(=O)[nH]1)Nc1cccc([N+](=O)[O-])c1`: the inhibition is 67.8% (active). For `CC(=O)Nc1ccc(NC(=O)CSc2nc3nc(-c4cccs4)cc(C(F)(F)F)c3c(=O)[nH]2)cc1` the value was 5.7% (inactive); for `CCOC(=O)c1sc2nc(C)nc(NCc3ccc(Cl)cc3)c2c1C`, 51.3% (active); for `COC(=O)c1sccc1NC(=O)CSc1ccccc1NS(=O)(=O)c1ccccc1Cl`, 26% (inactive). For `CC1(C)CC(=O)C=C(NCc2cccs2)C1`, the inhibition was 1.3% (inactive). Take `Cc1cnc(NC(=O)c2c(-c3ccccc3)noc2C)s1`: the inhibition is 5.6% (inactive). With `CCOC(=O)Cc1ccc(NC(=O)c2ccccc2Br)cc1`, the inhibition was -12.2% (inactive).

On to `COc1ccc(S(=O)(=O)Nc2cccc(S(=O)(=O)N3CCCCCC3)c2)cc1`, for which the inhibition was -4.9% (inactive). As for `O=C(CCCN1C(=O)c2ccccc2C1=O)NCCC1=CCCCC1`, the inhibition is 5.4% (inactive). For `COc1ccc(-c2nsc3c(N4CCCCC4)ncnc23)cc1` the value was -13.3% (inactive); for `COc1ccc(-c2cc(C(F)(F)F)c(C#N)c(SCC(=O)O)n2)cc1`, 9.7% (inactive).

For the compound `Cc1nnc(SCC(=O)Nc2ccc([N+](=O)[O-])cc2)n1CC1CCCO1` (centres undefined), the inhibition was 2.5% (inactive).

Take `CC1=CC(=C2C(=O)c3ccccc3C2=O)C=C(C)O1`: the inhibition was -31.6% (inactive). In the case of `COc1ccc(/C(C)=N/NC(=O)c2nnn(-c3nonc3N)c2-c2ccccc2)cc1`, the inhibition is 6.5% (inactive). For `Cc1ccc(NC(=O)N(Cc2ccco2)Cc2cc3cc(C)cc(C)c3nc2Cl)cc1` the value was -17.3% (inactive); for `COc1ccc(N(CC(=O)Nc2ccc(C)c(C)c2)C2=NC3CS(=O)(=O)CC3S2)cc1` (centres undefined), 10.8% (inactive). On to `O=C(NCC(=O)N1CCN(c2ccccc2)CC1)c1ccccc1`, for which the inhibition was -11.2% (inactive). Turning to `CCCCOC(=O)C1=C(C)NC(=O)NC1c1ccc([N+](=O)[O-])s1` (centres undefined), the inhibition was 17.4% (inactive). Consider `COc1ccccc1C(=O)Nc1ccc(C(=O)Nc2ccccc2C(=O)O)cc1`, for which the inhibition is 59.6% (active). Regarding `CC1(C)C2CCC1(CS(=O)(=O)NC1CCCC1)C(=O)C2` (centres undefined), the inhibition was 17.9% (inactive). For `CCCCN=C1NN=C(c2ccc3c(c2)OCCO3)CS1`, the inhibition was -57.3% (inactive). For `COc1ccc(NC(=O)c2cc([N+](=O)[O-])ccc2N2CCCC2)cc1` the value was 7.4% (inactive); for `CN1C(=O)C2(C(C#N)=C(N)N(c3cc(Cl)cc(Cl)c3)C3=C2C(=O)CC(C)(C)C3)c2ccccc21` (centres undefined), 48.4% (inactive). As for `Cc1ccccc1C(=O)Nc1ccc(N2CCN(C(=O)c3ccco3)CC2)cc1`, the inhibition was 3.9% (inactive). For the compound `COc1ccc(CNC2CCSc3ccccc32)cc1OC` (centres undefined), the inhibition was 23.3% (inactive). As to `Cc1cc(=O)[nH]c(N/N=C/c2ccc(Cl)c([N+](=O)[O-])c2)n1`, the inhibition is -5.5% (inactive).

As to `COc1cccc(N(CC(=O)NC2CCCC2)C(=O)CCC(=O)Nc2cc(C)on2)c1`, the inhibition is 2.5% (inactive). For `COc1ccc(-c2ccc3ccccc3n2)cc1`, the inhibition was -226% (inactive).

`CCC(=O)Nc1cccc2ccccc12`: the inhibition was 15.5% (inactive). Consider `CCN(CC)c1ncnc2ccc(Br)cc12`, for which the inhibition was 65.5% (active). With `CN(C)C(=O)C(OC(=O)c1ccc2ccccc2n1)c1ccccc1` (centres undefined), the inhibition is -9.4% (inactive). On to `CC1Cc2ccccc2N1c1ncnc2c1nnn2Cc1ccccc1` (centres undefined), for which the inhibition was 9.3% (inactive). As to `COc1ccccc1NC(=O)CN1CCCCC1`, the inhibition is -4.7% (inactive). Take `Cc1csc2c(=O)sc(NC(=O)c3cccs3)nc12`: the inhibition was 25.6% (inactive).

Turning to `Cc1ccc(CN(CC(=O)NCCc2ccccc2)C(=O)CCCC(=O)Nc2cc(C)on2)cc1`, the inhibition was -8.6% (inactive).

For `Cc1cc(C(=O)CN2C(=O)c3ccccc3S2(=O)=O)c(C)n1-c1ccccc1`, the inhibition was 64.2% (active).

In the case of `Cc1oc(-c2ccccc2)nc1CSc1nc2c(c(=O)[nH]1)CCC2`, the inhibition was 30.8% (inactive).

As for `CCc1nnc(NC(=O)CSc2nc(C)cc(C)c2C#N)s1`, the inhibition was -111% (inactive).

As for `Cc1ccc(NC(=O)Nc2ccc3c(c2)CCC3)cc1C`, the inhibition was -15.3% (inactive).

In the case of `Cc1ccc(C(=O)Nc2cccc(C(F)(F)F)c2)cc1Nc1ccccn1`, the inhibition is -0.8% (inactive). For the compound `N/C(=N\c1nc(CSc2ccc(Cl)cc2)cc(=O)[nH]1)Nc1ccccc1C(F)(F)F`, the inhibition was 2.8% (inactive). Take `Fc1ccccc1CNc1ncnc2sccc12`: the inhibition is 56.7% (active). As for `Cc1ccc(NC(=O)C(C)Sc2n[nH]c(CNc3ccccc3)n2)cc1` (centres undefined), the inhibition is 3.6% (inactive).

Turning to `Cc1ccc2[nH]c3c(N4CCN(Cc5ccc6c(c5)OCO6)CC4)ncnc3c2c1`, the inhibition is 49.8% (inactive).

For `Cc1cc(C(=O)COc2ccc3ccc(=O)oc3c2)c(C)n1Cc1cccs1`, the inhibition was -4.5% (inactive).

Take `COc1ccc(CCN=C(N)Nc2nc(C)cc(C)n2)cc1`: the inhibition was 8.4% (inactive). In the case of `O=c1cc(CSc2nnc(COc3ccc(Cl)cc3)o2)c2ccccc2[nH]1`, the inhibition was 17.3% (inactive). For `COCCn1c(C)cc(C2=NNC(=Nc3ccc(Cl)cc3Cl)SC2)c1C` the value was 8.7% (inactive); for `Cc1ccc(C(=O)Nc2cnc3ccccc3c2)cc1`, 54.2% (active); for `CC(C)CNC(=O)c1cccc(C(=O)NCC(C)C)c1`, 7.3% (inactive). On to `CCN(CC)C(=O)CNc1ccc(C(F)(F)F)cc1[N+](=O)[O-]`, for which the inhibition is 4.7% (inactive). Regarding `O=C1OC(c2ccccc2)c2ccccc21` (centres undefined), the inhibition was -11.5% (inactive). Take `Cn1c(=O)c2c(nc(Oc3ccccc3)n2C)n(C)c1=O`: the inhibition is 4.8% (inactive) and 12.7% (inactive). For the compound `Cc1ccc(CNC(=O)c2ccc(NC(=O)C3=CSCCO3)cc2)cc1`, the inhibition was 8.2% (inactive). For `CCCCCCn1c(NCC)nc2c1c(=O)n(C)c(=O)n2C` the value was 30% (inactive); for `CCOC(=O)c1ccc(NC(=O)c2ccc(NC(=O)C3CCCO3)cc2)cc1` (centres undefined), 51.3% (active). `O=C(Cc1c(Cl)cccc1Cl)Nc1ccncc1Cl`: the inhibition was 13.2% (inactive). With `Cc1ccc(S(=O)(=O)NNC(=O)c2ccccc2O)cc1`, the inhibition was 8.4% (inactive). For `CCOc1ccc(C(=O)CCC(=O)O)cc1` the value was 16% (inactive). For `COc1ccc(-n2c(Cc3cccn3C)nnc2SCC(=O)Nc2ccc3c(c2)OCCO3)cc1`, the inhibition was 6.8% (inactive). As for `O=C(O)c1cccc(CN2C(=O)S/C(=C/c3ccccc3[N+](=O)[O-])C2=O)c1`, the inhibition is 19.8% (inactive).

For `NC(=O)CC(NC(=O)Cc1ccc(Br)cc1)c1ccc(NCCN2CCOCC2)c([N+](=O)[O-])c1` (centres undefined), the inhibition was -1.2% (inactive). In the case of `Cc1ccc(C)c(C(=O)CSc2n[nH]c(-c3ccncc3)n2)c1`, the inhibition is 11% (inactive). For `CCc1nc(SCC(=O)N2CCCc3ccccc32)c2oc3ccccc3c2n1` the value was 37% (inactive). For `COc1ccccc1CNC(=O)C1CC(c2c(Cl)cccc2Cl)=NO1` (centres undefined) the value was 8.6% (inactive); for `CCC(=O)Nc1nnc(/C=C/c2ccccc2)s1`, -60.7% (inactive). Take `CC(C(=O)NC1CCCCCC1)n1cc([N+](=O)[O-])cn1` (centres undefined): the inhibition is 3.3% (inactive). As to `Clc1ccc(-n2ncc3c(N4CCCCCC4)ncnc32)cc1`, the inhibition was 70.6% (active).

Take `CC(C)=C(NC(=O)c1ccccc1)C(=O)NCc1ccccc1`: the inhibition is -7% (inactive).
